Data: PubChem BioAssay (NCATS)
Results filed as inconclusive are left out. Values without a mark were called inactive. The source made the active and inactive calls. Calls follow the shape of the dose curve; as a rule, active = well fitted inhibition curve with a large enough effect; inconclusive = small, poorly fitted or top-dose-only effect; inactive = no such curve, though single readings can be large or run the other way.

molecular target: Cytochrome P450 2C19 (Homo sapiens) (UniProt P33261); experiment: qHTS Assay for Inhibitors and Substrates of Cytochrome P450 2C19 (AID 899); conditions: recombinant CYP2C19, luciferin-H EGE luminescence; series mostly up to 11.4 µM; activity, negative = inhibition: at the top concentration; also: nearly all actives have a fitted effect of over 60% in size
Sequence (P33261 whole entry, looked up): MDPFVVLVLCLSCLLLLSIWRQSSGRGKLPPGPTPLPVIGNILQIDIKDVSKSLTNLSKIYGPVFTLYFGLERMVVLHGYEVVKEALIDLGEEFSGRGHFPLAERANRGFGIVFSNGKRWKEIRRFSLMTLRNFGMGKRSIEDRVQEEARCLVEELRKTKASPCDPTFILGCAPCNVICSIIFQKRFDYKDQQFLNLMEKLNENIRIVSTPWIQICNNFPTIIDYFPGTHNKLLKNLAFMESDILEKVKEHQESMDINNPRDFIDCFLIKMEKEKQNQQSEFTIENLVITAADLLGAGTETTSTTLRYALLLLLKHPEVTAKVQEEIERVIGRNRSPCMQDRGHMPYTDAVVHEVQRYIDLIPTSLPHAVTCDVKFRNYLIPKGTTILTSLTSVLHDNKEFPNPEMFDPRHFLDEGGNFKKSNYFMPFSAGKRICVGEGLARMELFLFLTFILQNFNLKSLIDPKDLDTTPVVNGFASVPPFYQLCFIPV
Description: NIH Molecular Libraries Screening Centers Network [MLSCN]
NIH Chemical Genomics Center [NCGC]
The P450 gene superfamily is involved in the metabolism and clearance of xenobiotics. This assay used human CYP2C19 to measure the hydroxylation of ethylene glycol ester of 6' deoxyluciferin (Luciferin-H EGE; […]) to luciferin. The luciferin is then measured by luminescence after the addition of a luciferase detection reagent. Luciferin-H EGE concentration in the assay was equal to its KM for CYP2C19. Inhibitors and some substrates limit the production of luciferin, and decrease measured luminescence.
NCGC Assay Protocol Summary:
Two uL of enzyme and substrate mix (final concentrations: 5nM CYP2C19, 10uM Luciferin-H EGE, 50mM KPO4) were dispensed into a white, solid bottom 1536-well microtiter plate. 23nL of compound was transferred by a pin tool. The plate was incubated at 37C for 10 min. Two uL of an NADPH regeneration solution (Promega supplied reagent) was dispensed and the reaction was allowed to continue for 60 min at 37C. Then the reaction was stopped by reconstituted luciferin detection buffer. After another 20 min of incubation the plate was read on the ViewLux (Perkin Elmer) at 60 sec exposure and 2x2 binning. This protocol was carried out with Promega-Glo reagents and further information can be found at http://www.promega.com/tbs/tb325/tb325.pdf. Data were normalized to the to AC100 inhibition (57uM ketoconazole).
Keywords: P450, CYP2C19, Luciferase, MLSMR, MLSCN, NIH Roadmap, qHTS, NCGC
% is scaled to controls: 0 for no effect and ±100 for the full control effect; potency is read from the fitted curve at half-maximal effect.

| Structure (SMILES) | activity, negative = inhibition | Potency |
| --- | --- | --- |
| Cn1c(=O)c2c(nc(Cc3ccccc3)n2CC(=O)O)n(C)c1=O | 50.8% | – |
| N[C@H](CCCC(=O)O)C(=O)O | 48.1% [at 57.1 µM] | – |
| CC(C)c1cc(C(F)(F)F)nc(NNc2nc(C(C)C)cc(C(F)(F)F)n2)n1 | – | 2510 nM (active) |
| COc1ccc(Oc2ncc3nc(CCc4ccccc4)c(=O)n(C4CC4)c3n2)cc1 | – | 1580 nM (active) |
| NNC(=O)CCc1ccc2ccc3ccccc3c2c1 | – | 251 nM (active) |
| CC(C)CNc1nc(N)[nH]c(=O)c1NC=O | 46.2% | – |
| O=[N+]([O-])c1ccc(CSCc2ccc(Cl)cc2)cc1 | – | 398 nM (active) |
| CN(CCc1ccccn1)c1ccc2c(c1)C(=O)c1ccccc1-2 | – | 2510 nM (active) |
| Nc1nc(Sc2ccc([N+](=O)[O-])c3nonc23)c2[nH]cnc2n1 | – | 1580 nM (active) |
| O=C1OC(=O)[C@@H]2[C@@H]1[C@@H]1CC[C@H]2O1 | 27.2% [at 57.1 µM] | – |
| NCCSc1nc2ccccc2s1 | – | 1580 nM (active) |
| CC[C@H]1C(=O)OC[C@H]1Cc1cncn1C | -25.7% [at 57.1 µM] | – |
| O=C(O)CC1(CC(=O)O)Nc2ccccc2SC1=O | 30.9% | – |
| O=C1c2cccc([N+](=O)[O-])c2C(=O)N1c1ncn[nH]1 | 64.8% | – |
| Clc1ccccc1C(Nc1ncccn1)Nc1ncccn1 | 54.6% | – |
| O=C(O)[C@@H](O)[C@@H](O)[C@@H](O)[C@@H](O)c1nc2ccccc2s1 | – | 3160 nM (active) |
| c1cncc(CNc2ncn[nH]2)c1 | 56.9% | – |
| NC(CSS(=O)(=O)O)=N[C@@H]1C[C@H]2CC[C@@H]1C2 | 45.1% | – |
| C[N+](C)(N)CCC[N+](C)(C)N | 99% | – |
| c1cc(CSSCc2ccncc2)ccn1 | – | 1260 nM (active) |

| Structure (SMILES) | activity, negative = inhibition | Potency |
| --- | --- | --- |
| C[C@H]1[C@H](O)[C@@H](C)C=CC=CC=CC=CC=CC=CC=C[C@H](O[C@@H]2O[C@@H](C)[C@H](O)[C@@H](N)[C@@H]2O)C[C@@H]2O[C@](O)(C[C@@H](O)C[C@@H](O)[C@@H](O)CC[C@@H](O)C[C@@H](O)CC(=O)O[C@H]1C)C[C@H](O)[C@H]2C(=O)O | 9.68% | – |
| CN(CCc1ccccn1)c1ccc2c(c1)Cc1ccccc1-2 | – | 794 nM (active) |
| C[C@@]12CCC(=O)C=C1CC[C@H]1[C@@H]2[C@@H](O)C[C@]2(C)[C@@H]1CC[C@@]2(O)C(=O)CO | 48.8% | – |
| N#C/C(=C(\O)C(=O)O)c1ccc(-c2cccc3ccccc23)cc1 | 97.6% | – |
| COc1ccc2cc1Oc1ccc(cc1)C[C@H]1c3cc(c(OC)cc3CCN1C)Oc1c(OC)c(OC)cc3c1[C@@H](C2)N(C)CC3 | – | inactive |
| Cc1cc(O)c(C(C)C)cc1N=Cc1ccccc1O | – | 398 nM (active) |
| CCCC1c2c(ccc3ccccc23)Oc2ccc3ccccc3c21 | – | 631 nM (active) |
| N#Cc1c(NC(=O)CCC(=O)O)ccc2ccccc12 | 88.8% | – |
| NC(=O)c1csc(-c2ccc(CO)o2)n1 | 74% | – |
| CC(C)(C)c1ccc(O)c(CN(Cc2c(O)ccc3ccccc23)C2CCCCC2)c1 | – | 2000 nM (active) |
| N=C(N)SCC(=O)O | 59.3% | – |
| CC(C)(C)c1c2c(c(C(C)(C)C)c3c1OCN(Cc1ccccc1)C3)OCN(Cc1ccccc1)C2 | 53% | – |
| COc1cccc2[nH]c(-c3ccccn3)nc12 | – | 2510 nM (active) |
| c1ccc(NCCSc2nc3ccccc3s2)cc1 | – | 398 nM (active) |
| O=C(SCc1cccc2ccccc12)c1ccc(Cl)cc1 | – | 1580 nM (active) |
| Oc1ccc(Cc2cc(Cl)cc(Cl)c2O)cc1Cl | – | 1260 nM (active) |
| Cc1ccc(CSC(N)=Nc2ccccc2)cc1C | – | 2000 nM (active) |
| C[N+](C)(C)c1ncnc2c1ncn2[C@@H]1CCCCO1 | 49.2% | – |
| O=C(c1cc(Br)ccc1O)c1cc(Br)ccc1O | – | 199 nM (active) |
| N=C(N)CCNC(=O)[C@@H]1CCC(N)=N1 | 59.6% | – |
